Screening results: PubChem, National Center for Advancing Translational Sciences (NCATS)
Tau FP inhib: tau fibrillization inhibition (FP). K18 P301L tau heparin fibrillization, Alexa594 FP, 6 h. AID 1468. Potency, µM (highest dose often 57.7 µM), for inactives: at the highest dose activity, negative = inhibition, actives largely listed as inhibitors. actives 0.39% (n = 280,000); also: potency is read from the fitted curve at half-maximal effect; nearly all actives have a fitted effect of over 55% in size
Target sequence (P10636 561-689 P618L limits assumed): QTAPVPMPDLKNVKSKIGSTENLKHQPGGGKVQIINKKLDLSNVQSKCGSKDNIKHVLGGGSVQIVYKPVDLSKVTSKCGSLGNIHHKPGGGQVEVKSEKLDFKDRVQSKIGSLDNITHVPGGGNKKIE
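K18 P301L tau (15 uM unlabeled/0.24 uM Alexa 594-labeled, final) + compound + heparin 20 uM final; 100 mM NaOAc pH 7; 6 hr 37 C; ThT 30 uM final added, 1 hr RT; FP ex 555/em 632 nm.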
Tau fibril ThT: tau fibrillization inhibition (ThT binding). recombinant tau K18 P301L, heparin-induced fibrillization, ThT fluorescence. AID 1460. Potency, µM (highest dose often 57.4 µM), for the others: at the highest dose activity, negative = inhibition, most hits filed as inhibitors. actives 2.1% (n = 270,000). P10636; also: potency is read from the fitted curve at half-maximal effect; nearly all actives have a fitted effect of over 55% in size
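Aggregation was driven by heparin (20 uM final) acting on recombinant tau […] bearing P301L in 100 mM sodium acetate pH 7; fibrils were detected with Thioflavin T.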
JMJD2E inh: inhibitors of human JMJD2E histone demethylase. JMJD2E catalytic domain, FDH-coupled NADH fluorescence (FDH is formaldehyde dehydrogenase). Potency, µM (highest dose often 57.1 µM), inactives show top-dose activity change, negative = inhibition, hits mostly inhibitors. actives 1.6% (n = 230,000); active = well fitted inhibition curve with a large enough effect, not every such curve was filed as active; inconclusive = small, poorly fitted or top-dose-only effect, or another doubt; inactive = no such curve, though single readings can be large or run the other way;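 also: potency is read from the fitted curve at half-maximal effect; 0% = wells with enzyme and -100% = buffer wells without enzyme; nearly all actives have a fitted effect of over 50% in size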
Target sequence (B2RXH2 1-337 limits assumed): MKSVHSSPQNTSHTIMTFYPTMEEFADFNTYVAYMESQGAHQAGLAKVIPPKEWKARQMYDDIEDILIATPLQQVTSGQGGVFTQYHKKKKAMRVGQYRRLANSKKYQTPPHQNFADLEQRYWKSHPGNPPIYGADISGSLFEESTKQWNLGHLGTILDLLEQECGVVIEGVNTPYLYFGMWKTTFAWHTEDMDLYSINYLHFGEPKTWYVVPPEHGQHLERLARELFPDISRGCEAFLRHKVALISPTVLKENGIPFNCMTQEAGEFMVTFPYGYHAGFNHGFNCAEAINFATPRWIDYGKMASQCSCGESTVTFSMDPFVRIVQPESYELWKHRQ
FBPA coupling cs: coupling enzyme interference in Giardia aldolase counter-screen; coupling enzyme system counterscreen, AmpLite Red fluorescence; activity change, negative = inhibition, % at 58.2 µM, hits read low; actives 0.67% (n = 290,000); AID 2472; in the data active = activity change below about -30%
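Activity here indicates interference with the coupling reaction, not aldolase inhibition. Compounds at 57.5 uM final met coupling enzymes for 10 min at RT; substrate and AmpLite Red detection followed, with a 525/598 nm fluorescence read after 20 min.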
Sfp PPTase inh: Sfp phosphopantetheinyl transferase inhibition; Q9F4F7; Potency, µM, without a hit: largest response in the series, negative = inhibition, most hits filed as inhibitors; AID 1490; actives 3.5% (n = 310,000); Biochemical Sfp PPTase activity, qHTS;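 also: the enzyme is Sfp with the accession as filed and its product quenches rhodamine fluorescence; potency is read from the fitted curve at half-maximal effect; 0% = enzyme reaction without inhibitor and -100% = no enzyme wells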
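After 15 min at room temperature with compound, 15 nM Sfp received 5 uM rhodamine-CoA plus 12.5 uM BHQ-2-ybbR (50 mM Hepes pH 7.6, 10 mM MgCl2). Rate came from the fluorescence difference over 30 min, ex 525/em 598 nm.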
Tau fluor counter: counter-screen for tau fibril formation inhibitors; actives 0.93% (n = 280,000); tau K18 P301L Alexa594 fluorescence, heparin fibrillization; AID 1463; Potency, µM (titrated, usually from 57.7 µM), without a hit: at the highest dose activity change, negative = decrease; also: potency is read from the fitted curve at half-maximal effect; nearly all actives have a fitted effect of over 55% in size
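Human tau K18 P301L (15 uM unlabeled, 0.24 uM Alexa 594-labeled) in 100 mM sodium acetate pH 7 with 20 uM heparin, 6 hr at 37 C. ThT 30 uM added, 1 hr ambient; Alexa 594 FP and total fluorescence read at 555/632 nm.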
Active calls of the source: *; ? = inconclusive; · = not tested or not shown; [ ] = another dose, or the depositor's remark. Hits are enriched below; roughly 5.3% of the tested compounds scored in any of these assays. Unless noted, calls follow the shape of the dose curve; as a rule, active = well fitted curve in the direction sought with a large enough effect; inconclusive = small, poorly fitted or top-dose-only effect, or another doubt; inactive = no such curve, though single readings can be large; an effect the other way counts as inactive or inconclusive. Unless noted, % is scaled to controls: 0 for no effect and ±100 for the full control effect.

SMILES	Tau FP inhib	Tau fibril ThT	JMJD2E inh	FBPA coupling cs	Sfp PPTase inh	Tau fluor counter
Cc1ccc(-n2nc(CO)c(C(=O)NC(C)c3ccccc3)n2)cc1C (stereo not given)	-2%	-4%	·	·	·	-7%
COc1ccc(/C=C/C(=O)c2ccncc2)c2ccccc12	?	16µM*	-30%	-43*	?	-13%
Cc1c(C(=O)O)cccc1-c1ccc(/C=N/Nc2ccc(Br)cc2)o1	-12%	11µM*	7%	-4	?	?
S=c1[nH]nc(COc2ccccc2)n1/N=C/C(Cl)=C/c1ccccc1	-13%	?	8%	-2	56µM*	-24%
C=CCNC(=O)N1CCc2nc(-c3ccccc3)c3c(c2C1)CO[C@@H](C)C3	-3%[11.6 µM]	3%[11.5 µM]	0%[11.4 µM]	3	12%	-3%[11.6 µM]
COc1ccc(C(=O)Nc2ccc3nc4c(c(Nc5ccccc5OC)c3c2)CCCC4)c(OC)c1	-7%	18µM*	·	·	·	?
CC1=CC(=O)C2=C(C)C[C@H](OC(=O)Cc3ccccc3)C3[C@H](OC(=O)[C@H]3C)C12 (stereo not given in full)	-3%	-12%	7%	-1	-14%	-11%
CCC(C(=O)Nc1ccc(C)c(Cl)c1)n1c(=O)c(-c2ccccc2NC(C)=O)nc2ccccc21 (stereo not given)	6%	-4%	·	·	·	1%
O=C(Nc1nnc(S(=O)(=O)N2CCCCCC2)s1)c1ccccc1	1%	14µM*	·	-9	10%	?
CCC1CC=CC2C1C(=O)N(Cc1ccccc1)C2c1ccc(OC)c(Cl)c1 (stereo not given)	·	·	·	1	?	·
Cc1cc(C)c2nc(-c3ccccn3)cc(C(=O)Nc3ccc(S(=O)(=O)Nc4cc(C)on4)cc3)c2c1	-9%	-16%	?	·	?	-7%
CCOc1ccccc1NC(=O)CSc1nc2c(c(=O)[nH]1)CCC2	-9%	1%	·	·	·	-21%
COCCSc1ccccc1C(=O)NCCCn1ccnc1	-2%	3%	5%	3	45µM*	4%
NC(=S)N/N=C/c1c[nH]c2ccc(OCc3ccccc3)cc12	·	·	·	-6	32µM*	·
C=C(C(=O)C(C)(C)O)C(O)c1ccc([N+](=O)[O-])cc1 (stereo not given)	-2%	-12%	-7%	1	-24%	-9%
Cc1ccc(C(C(=O)NCc2ccco2)N(Cc2ccco2)C(=O)CNC(=O)c2ccco2)cc1 (stereo not given)	?	7.1µM*	?	2	-17%	-20%
COc1ccc(OC)c(CNc2ncnc3c2nc2n3CCCC2)c1	-6%	-3%	·	·	·	-4%
COc1cc(C(=S)N2CCOCC2)ccc1OC(=O)c1cc(OC)c(OC)c(OC)c1	·	·	·	0	50µM*	·
CC(=O)NC/C(C)=N\Nc1ccc([N+](=O)[O-])cc1	-1%	16µM*	-1%	-2	-24%	-27%
O=C(NCc1cccnc1)c1ccc(-c2ccc(Cl)cc2)o1	-4%	-1%	?	-1	6%	-11%
Cc1cccc(C)c1Nc1c(-c2ccccc2Cl)nc2cnccn12	1%	-13%	·	·	·	-27%
CCN(CC)C(=O)c1cc(Cl)ccn1	-13%	?	-5%	1	45µM*	1%
CN1C(=O)C[C@@H](C(=O)N[C@@H](Cc2cnc[nH]2)C(=O)N2CCC[C@H]2C(N)=O)NC1=O	·	·	·	·	-9%	·
CCc1ccc2[nH]c(=O)c(CN(Cc3ccccc3OC)Cc3nnnn3Cc3ccco3)cc2c1	4%	-16%	?	0	-18%	-13%
COc1ccc(-c2nc3cc(C(C)C)ccc3o2)cc1NC(=O)COc1ccc(C)cc1C	0%	6%	·	·	·	-1%
SMILES	Tau FP inhib	Tau fibril ThT	JMJD2E inh	FBPA coupling cs	Sfp PPTase inh	Tau fluor counter
COc1ccc(Nc2c3c(nc4ccc(NC(=O)c5ccc(F)cc5)cc24)CCCC3)cc1OC	8%	16µM*	·	·	·	?
Cc1cccc(OCCn2cc(/C=N/NC(=O)c3ccncc3)c3ccccc32)c1	2%	?	-7%	6	-15%	16µM*[quencher]
COc1ccc2nc3oc(C(=O)N4CCN(c5cccc(Cl)c5)CC4)cc3cc2c1	11%	?	-29%	-10	11µM*	-18%
O=C(NCc1ccco1)/C(=C\c1ccco1)NC(=O)c1ccco1	?	40µM*	-2%	-21	45µM*	?
CC[n+]1c(/C=C/N(C)c2ccccc2)oc2ccc(F)cc21	25µM*	14µM*	?	-29	50µM*	?
Cc1ccc(NC(=O)CN2C(=O)CCc3cc(S(=O)(=O)N4CCOCC4)ccc32)cc1N(C)C	16%	-14%	·	·	·	-19%
CN(C)CCCN(C(=O)c1ccco1)c1nc2c(F)cccc2s1	4%	-5%	10%	3	11%	3%
CCc1ccc(-n2c(=O)c3cccnc3n2CC(=O)N(CC)c2cccc(C)c2)cc1	5%	?	·	·	·	-9%
Brc1ccc(CN2CCN(Cc3c[nH]c4ccccc34)CC2)cc1	·	·	·	0	56µM*	·
CCOC(=O)C(NC(=O)N(C)C)(Nc1sc(C)c(CC)c1C#N)C(F)(F)F (stereo not given)	0%	?	-1%	-5	45µM*	-12%
COc1cccc(/C=C/C(=O)c2cccc([N+](=O)[O-])c2)c1	?	?	-8%	-4	?	?
O=C1/C(=C/c2cccnc2)CC/C1=C\c1cccnc1	-3%	?	2%	1	8%	0%
NS(=O)(=O)c1ccc(N/N=C2/CCCc3ccccc32)c([N+](=O)[O-])c1	-4%	7%	-6%	-2	-6%	2%
O=C1/C(=C/c2ccccc2[N+](=O)[O-])COc2ccccc21	?	13µM*	8%	-3	1%	?
COc1ccc(-c2csc(N(CCCN(C)C)C(=O)c3ccc(C)cc3)n2)cc1	·	·	·	0	3%	·
CC(=O)N(C1CC(C)C(C#N)(C#N)C1(C#N)C#N)N(C)C (stereo not given)	-1%	-13%	-7%	-2	10µM*	19%
CN(C)CCCN(C(=O)c1sc2ccccc2c1Cl)c1nc2c(F)cccc2s1	3%	-4%	1%	7	50µM*	-15%
Nc1nc(N)c(N=Nc2ccc(Cl)cc2)c(=O)[nH]1	8%	?	-1%	4	22%	-2%
CCOC(=O)c1c(N2C(=O)CC(Sc3ccccc3C(=O)O)C2=O)sc(C)c1C (stereo not given)	-10%	·	1%	13	7.9µM*	-5%
Clc1ccccc1-c1nccc(-n2ccnc2)n1	-7%	-15%	-6%	-1	-27%	-14%
